According to PubChem BioAssay (NCATS):
Inconclusive results are not listed. Where a call stands in place of a potency, no number is given. Calls of active or inactive are those of the source. Calls follow the shape of the dose curve; as a rule, active = well fitted curve in the direction sought with a large enough effect; inconclusive = small, poorly fitted or top-dose-only effect, or another doubt; inactive = no such curve, though single readings can be large; an effect the other way counts as inactive or inconclusive.

Each compound was assayed against Thyrotropin receptor (Homo sapiens) (UniProt P16473) (assay: qHTS Assay for Antagonists of the Thyroid Stimulating Hormone Receptor (AID 488980)). Details: TSHR-expressing cells, cAMP antagonist read-out; series mostly up to 57.5 µM.
Chain of Thyrotropin receptor (Homo sapiens) (P16473 whole entry, looked up): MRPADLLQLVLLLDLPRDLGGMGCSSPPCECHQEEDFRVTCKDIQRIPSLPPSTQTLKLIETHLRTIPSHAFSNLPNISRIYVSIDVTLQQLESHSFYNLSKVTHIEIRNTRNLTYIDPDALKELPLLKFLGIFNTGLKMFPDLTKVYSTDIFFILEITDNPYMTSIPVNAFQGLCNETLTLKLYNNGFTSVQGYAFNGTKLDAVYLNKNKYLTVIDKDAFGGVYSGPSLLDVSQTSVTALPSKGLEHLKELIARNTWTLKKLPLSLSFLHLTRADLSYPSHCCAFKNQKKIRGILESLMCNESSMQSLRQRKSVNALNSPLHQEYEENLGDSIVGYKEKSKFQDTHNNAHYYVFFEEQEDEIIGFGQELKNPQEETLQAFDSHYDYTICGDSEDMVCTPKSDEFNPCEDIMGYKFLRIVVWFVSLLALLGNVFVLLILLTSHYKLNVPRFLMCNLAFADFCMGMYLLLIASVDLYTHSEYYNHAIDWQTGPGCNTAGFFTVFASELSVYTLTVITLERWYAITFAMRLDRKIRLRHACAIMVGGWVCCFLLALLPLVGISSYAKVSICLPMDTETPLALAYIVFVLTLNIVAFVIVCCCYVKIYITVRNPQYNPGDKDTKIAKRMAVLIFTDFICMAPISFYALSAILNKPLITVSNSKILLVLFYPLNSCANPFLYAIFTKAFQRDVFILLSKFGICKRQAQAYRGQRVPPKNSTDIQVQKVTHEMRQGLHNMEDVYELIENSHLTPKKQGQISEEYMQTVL
Procedure, shortened: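 TSHR-HEK293 cells; 70 uM RO 20-1724 PDE inhibitor; compound + EC80 TSH (4 nM final); anti-cAMP cryptate antibody/cAMP-d2 in lysis buffer, 30 min RT; HTRF 665/620 nm read.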

SMILES | outcome
N[C@@H](CCCC(=O)O)C(=O)O | inactive
CSC(N)=NCCC[C@H](N)C(=O)O | inactive
NCCCCN=C(N)N | inactive
C#CCn1c(=O)c2c(ncn2C)n(C)c1=O | inactive
O=C(O)Cc1c[nH]c2ccc(O)cc12 | inactive
COc1cc(N)c(Cl)cc1C(=O)OCCN1CCCCC1 | inactive
c1ccc(C2CN3CCSC3=N2)cc1 (stereo unspecified) | inactive
NCCS(=O)O | inactive
Oc1ccc(Cn2cc[nH]c2=S)cc1 | inactive
COc1ccc(-c2ccc(N)[n+](CCCC(=O)O)n2)cc1 | inactive
CC(C)Cn1c(=O)n(C)c(=O)c2[nH]cnc21 | inactive
Cn1cc(C(F)(F)F)nc1-c1ccc(OCC(O)CNCCOc2ccc(O)c(C(N)=O)c2)cc1 (stereo unspecified) | inactive
Cn1c(=O)c2c(nc(/C=C/c3cccc(Cl)c3)n2C)n(C)c1=O | inactive
Cn1cc(C(=O)OCC2CCN(CCNS(C)(=O)=O)CC2)c2ccccc21 | inactive
NC/C=C\C(=O)O | inactive
Nc1ccc(-c2nc3ccc(-c4nc5ccc(N)cc5[nH]4)cc3[nH]2)cc1 | inactive
NC(=O)c1cc[n+](CC2=C(C(=O)O)N3C(=O)[C@@H](NC(=O)[C@@H](c4ccccc4)S(=O)(=O)[O-])[C@H]3SC2)cc1 | inactive
N[C@@H](Cc1c[nH]c2ccccc12)C(=O)O | inactive
CN[C@H](CC(=O)O)C(=O)O | inactive

SMILES | outcome
CCCCCCCCCC[Si](C)(C)CCC(=O)NC(Cc1ccc(C)cc1)c1ccccc1 (stereo unspecified) | inactive
Cc1cccc(C)c1OCC(N)C(C)C (stereo unspecified) | inactive
Cn1ccnc1 | inactive
CCCn1c(=O)c2[nH]c(-c3ccc(S(=O)(=O)O)cc3)nc2n(CCC)c1=O | inactive
C#CC(N)CCC(=O)O (stereo unspecified) | inactive
COc1ccccc1N1CCN(CCCCNC(=O)c2ccc3ccccc3c2)CC1 | inactive
CCSC(=N)N | inactive
O=C(O)[C@H]1NCCC[C@H]1C(=O)O | inactive
CC(C)NC[C@H](O)COc1ccc(CC(N)=O)cc1 | inactive
CCC(=O)N1CCN(C(=O)c2ccccc2)CC1 | inactive
NC(=O)CNCCC(c1ccccc1)c1ccccc1 | inactive
Nc1ncnc2c1ncn2C1CCCO1 (stereo unspecified) | inactive
N=C(N)c1ccccc1 | inactive
O=C(O)/C=C/c1ccc(O)c(O)c1 | inactive
Cc1nc(N=Nc2ccc(C(=O)O)cc2)c(COP(=O)(O)O)c(C=O)c1O | inactive
CC[N+](CC)(CC)CC(=O)Nc1c(C)cccc1C | inactive
CCN1C(=O)C=CC1=O | inactive
O=C(O)CCC(=O)N1CCCC1C(=O)O (stereo unspecified) | inactive
O=C(O)C1CCNCC1 | inactive

What follows are compounds tested against D(1A) dopamine receptor (Homo sapiens) (UniProt P21728) (assay: HTS Assay for Allosteric Agonists of the Human D1 Dopamine Receptor: Primary Screen for Agonists (AID 488981)). Details: Inducible HEK293 T-REx D1 cells, calcium-flux fluorescence, 180 s kinetic; series mostly up to 41.8 µM.
Chain of D(1A) dopamine receptor (Homo sapiens) (P21728 whole entry, looked up): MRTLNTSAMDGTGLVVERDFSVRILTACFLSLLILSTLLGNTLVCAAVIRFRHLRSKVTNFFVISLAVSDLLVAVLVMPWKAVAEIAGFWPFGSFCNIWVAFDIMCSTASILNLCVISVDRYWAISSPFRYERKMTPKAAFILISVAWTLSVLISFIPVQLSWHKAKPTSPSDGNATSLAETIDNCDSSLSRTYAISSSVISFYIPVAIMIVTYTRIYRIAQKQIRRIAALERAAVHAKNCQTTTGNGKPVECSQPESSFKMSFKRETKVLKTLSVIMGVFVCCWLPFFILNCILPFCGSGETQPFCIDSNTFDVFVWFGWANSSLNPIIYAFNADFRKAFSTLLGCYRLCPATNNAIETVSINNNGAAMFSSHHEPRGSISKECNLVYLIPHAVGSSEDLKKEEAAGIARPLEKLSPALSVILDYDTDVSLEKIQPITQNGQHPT
Procedure, shortened: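 Tetracycline-induced HEK293 Trex D1 cells with forced coupling to calcium, loaded with no-wash calcium dye; kinetic fluorescence read 180 s after compound addition for agonism, then a further 180 s after an EC20 dopamine challenge for potentiation.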

SMILES | Potency
N[C@@H](CCCC(=O)O)C(=O)O | inactive
CSC(N)=NCCC[C@H](N)C(=O)O | inactive
NCCCCN=C(N)N | inactive
C#CCn1c(=O)c2c(ncn2C)n(C)c1=O | inactive
O=C(O)Cc1c[nH]c2ccc(O)cc12 | inactive
COc1cc(N)c(Cl)cc1C(=O)OCCN1CCCCC1 | inactive
c1ccc(C2CN3CCSC3=N2)cc1 (stereo unspecified) | inactive
NCCS(=O)O | inactive
Oc1ccc(Cn2cc[nH]c2=S)cc1 | inactive
COc1ccc(-c2ccc(N)[n+](CCCC(=O)O)n2)cc1 | inactive
CC(C)Cn1c(=O)n(C)c(=O)c2[nH]cnc21 | inactive
Cn1cc(C(F)(F)F)nc1-c1ccc(OCC(O)CNCCOc2ccc(O)c(C(N)=O)c2)cc1 (stereo unspecified) | inactive
Cn1c(=O)c2c(nc(/C=C/c3cccc(Cl)c3)n2C)n(C)c1=O | inactive
Cn1cc(C(=O)OCC2CCN(CCNS(C)(=O)=O)CC2)c2ccccc21 | inactive
NC/C=C\C(=O)O | inactive
Nc1ccc(-c2nc3ccc(-c4nc5ccc(N)cc5[nH]4)cc3[nH]2)cc1 | inactive
NC(=O)c1cc[n+](CC2=C(C(=O)O)N3C(=O)[C@@H](NC(=O)[C@@H](c4ccccc4)S(=O)(=O)[O-])[C@H]3SC2)cc1 | inactive
N[C@@H](Cc1c[nH]c2ccccc12)C(=O)O | inactive
CN[C@H](CC(=O)O)C(=O)O | inactive

SMILES | Potency
CCCCCCCCCC[Si](C)(C)CCC(=O)NC(Cc1ccc(C)cc1)c1ccccc1 (stereo unspecified) | inactive
Cc1cccc(C)c1OCC(N)C(C)C (stereo unspecified) | inactive
Cn1ccnc1 | inactive
CCCn1c(=O)c2[nH]c(-c3ccc(S(=O)(=O)O)cc3)nc2n(CCC)c1=O | inactive
C#CC(N)CCC(=O)O (stereo unspecified) | inactive
COc1ccccc1N1CCN(CCCCNC(=O)c2ccc3ccccc3c2)CC1 | inactive
CCSC(=N)N | inactive
O=C(O)[C@H]1NCCC[C@H]1C(=O)O | inactive
CC(C)NC[C@H](O)COc1ccc(CC(N)=O)cc1 | inactive
CCC(=O)N1CCN(C(=O)c2ccccc2)CC1 | inactive
NC(=O)CNCCC(c1ccccc1)c1ccccc1 | inactive
Nc1ncnc2c1ncn2C1CCCO1 (stereo unspecified) | inactive
N=C(N)c1ccccc1 | inactive
O=C(O)/C=C/c1ccc(O)c(O)c1 | inactive
Cc1nc(N=Nc2ccc(C(=O)O)cc2)c(COP(=O)(O)O)c(C=O)c1O | inactive
CC[N+](CC)(CC)CC(=O)Nc1c(C)cccc1C | inactive
CCN1C(=O)C=CC1=O | inactive
O=C(O)CCC(=O)N1CCCC1C(=O)O (stereo unspecified) | inactive
O=C(O)C1CCNCC1 | inactive
